High-throughput results: PubChem BioAssay, National Center for Advancing Translational Sciences (NCATS)
TRPV1 PAM: enhances activation of the human vanilloid receptor TRPV1; potentiation, % at 8.33 µM; Q8NER1; 320,000 tested, 0.02% active; AID 540277; TRPV1-expressing cells, Fluo-8 calcium influx, capsaicin EC20 potentiation; in the data active means potentiation above about 80%; inconclusive means between about 30% and that limit; further: 0% is about no effect
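TRPV1-expressing cells were cultured overnight at 35.5C and loaded with Fluo-8 calcium dye for 40 to 90 min at room temperature. After a 10 s baseline, compound was added and calcium influx was read kinetically for 3 min (ex 480/em 520 nm).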
TRPML1 agonist: human mucolipin-1 channel agonism; TRPML1-expressing cells, Ca2+ dye fluorescence, FDSS; activation, % (concentration not given with the values); 410,000 tested, 0.12% active; in the data active means activation above about 50%; inconclusive means mostly about 30% to 49%; further: 0% is about no effect
Target sequence (Q9GZU1 whole entry, looked up): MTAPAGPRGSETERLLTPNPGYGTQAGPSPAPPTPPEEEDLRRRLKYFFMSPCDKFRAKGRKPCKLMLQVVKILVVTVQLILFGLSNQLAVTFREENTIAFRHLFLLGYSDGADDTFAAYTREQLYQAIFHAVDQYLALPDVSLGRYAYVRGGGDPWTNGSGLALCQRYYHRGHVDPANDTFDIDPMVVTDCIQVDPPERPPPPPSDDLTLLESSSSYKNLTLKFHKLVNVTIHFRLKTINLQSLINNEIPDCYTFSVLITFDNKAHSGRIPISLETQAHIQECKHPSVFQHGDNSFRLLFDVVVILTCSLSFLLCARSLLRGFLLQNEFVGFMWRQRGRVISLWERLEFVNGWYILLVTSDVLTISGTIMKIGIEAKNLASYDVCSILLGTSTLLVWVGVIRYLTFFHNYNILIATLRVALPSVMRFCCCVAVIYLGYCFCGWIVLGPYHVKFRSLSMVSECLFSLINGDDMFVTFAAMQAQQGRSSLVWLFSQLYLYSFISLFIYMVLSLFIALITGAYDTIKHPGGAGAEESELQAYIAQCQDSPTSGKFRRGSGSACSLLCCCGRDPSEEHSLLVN
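Cells: TRPML1-DL, 1X Tet inducer, ~16 h at 37 degrees C/5% CO2. Dye: ABD Ca8 no-wash + quencher, 45-90 min RT. Read: 10 s baseline, compound add, 110 s agonist phase; 54-4 EC80 (4uM final), 110 s antagonist phase.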
TRPV1 ag: agonists of human vanilloid receptor 1 (TRPV1) | activation, % at 8.33 µM | Q8NER1 | 320,000 tested, 0.19% active | TRPV1-expressing cells, Fluo-8 calcium influx, agonist mode; in the data active means activation above about 80%; inconclusive means between about 30% and that limit; further: 0% is about no effect
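TRPV1-expressing cells were cultured overnight at 35.5C and loaded with Fluo-8 calcium dye for 40 to 90 min at room temperature. After a 10 s baseline, compound was added and calcium influx was read kinetically for 3 min (ex 480/em 520 nm).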
TRPML1 blocker: inhibitors of human TRPML1 channel | Q9GZU1 | TRPML1-inducible cells, Ca2+ dye fluorescence, FDSS; stronger effect = lower value; inhibition of EC80 agonist-evoked calcium signal | activity change, negative = inhibition, % (concentration not given with the values) | 390,000 tested, 0.02% active; in the data active means activity change below about -50%; inconclusive means between about -30% and that limit;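 further: stimulus is agonist 54-4 at its EC80 concentration; on the % scale 0 is the no-effect control and ±100 the full control effect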
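TRPML1-DL cells, Tet-induced overnight (~16 h, 37 °C) at 1,500 cells/well, were loaded with Ca8 no-wash dye plus quencher for 45-90 min at room temperature. Compounds were pinned during FDSS kinetic reading; agonist 54-4 at EC80 (4 uM final) then added.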
Starred values were filed as active, the others as inactive. In the library only some 0.31% were active in any assay of this set; here they are far more common.

How did Cc1ccc(NC(=O)c2sc3nc(C)nc(N4CCN(c5ccccn5)CC4)c3c2C)c(C)c1 do in these assays?
TRPV1 PAM: -11; TRPML1 agonist: inconclusive; TRPV1 ag: 9; TRPML1 blocker: -19

What do the screens show for `COc1ccc(CCNC(=O)CCc2ccc(S(=O)(=O)NC(C)C)cc2)cc1OC`?
TRPV1 PAM: 6; TRPML1 agonist: 2; TRPV1 ag: -4; TRPML1 blocker: -1

Results for COc1ccc(NS(=O)(=O)c2ccc3[nH]c4c(c3c2)CCCC4)cc1OC ?
TRPML1 agonist: 3; TRPML1 blocker: 19

Results for Nc1ccc2nc(CCc3ccccc3)[nH]c2c1 ?
TRPV1 PAM: -7; TRPML1 agonist: -1; TRPV1 ag: 24; TRPML1 blocker: 1

How did CCNc1nc(CC)nc2c1oc1ccccc12 do in these assays?
TRPV1 PAM: -20; TRPML1 agonist: 3; TRPV1 ag: 88*; TRPML1 blocker: -10

How did CN(C)c1ccc(/C=C/c2ccnc3c(Cl)cccc23)cc1 do in these assays?
TRPML1 agonist: 54*

How did CCOC(=O)C1CCN(c2ncnc3c2c(-c2ccccc2)cn3-c2ccccc2)CC1 do in these assays?
TRPV1 PAM: 2; TRPML1 agonist: 75*; TRPV1 ag: 6; TRPML1 blocker: -17

Results for Cc1cc2nc3c(=O)n(CCc4ccccc4)c(=O)[nH]c3nc2cc1N ?
TRPV1 PAM: -30; TRPML1 agonist: 114*; TRPV1 ag: inconclusive; TRPML1 blocker: -27

Results for Cc1ccc(-c2c(C(=O)N/N=C/c3ccoc3)nnn2-c2nonc2N)cc1 ?
TRPV1 PAM: -10; TRPML1 agonist: 0; TRPV1 ag: 88*; TRPML1 blocker: 1

Results for Cc1ccc(CNC(=O)c2nc(-c3ccc(Cl)cc3)n3c2CCCCC3)cc1 ?
TRPML1 agonist: 0; TRPML1 blocker: 11

What do the screens show for `NC(=O)CCC(=O)N1CCCC(C(=O)c2ccc(C(F)(F)F)cc2)C1` (configuration not stated)?
TRPV1 PAM: 13; TRPML1 agonist: 0; TRPV1 ag: 6; TRPML1 blocker: -12

How did Cc1ccc2c(c1)nnn2C1CCN(C(=O)NCc2ccccc2)CC1 do in these assays?
TRPV1 PAM: -13; TRPML1 agonist: -1; TRPV1 ag: 89*; TRPML1 blocker: -9

Results for CCOc1ccc(NC(=O)C(Cc2ccccc2)N2C(=O)c3cccc4cccc(c34)C2=O)cc1 (configuration not stated) ?
TRPV1 PAM: 8; TRPML1 agonist: 61*; TRPV1 ag: -6; TRPML1 blocker: -5

How did COc1ccc(Cl)cc1NC(=O)Cc1ccc(NC(=O)N2CCCCc3ccccc32)cc1 do in these assays?
TRPML1 agonist: 0; TRPML1 blocker: 32

How did CC1=C(C(=O)Nc2ccccc2)C(c2cccn2C)n2ncnc2N1 (configuration not stated) do in these assays?
TRPML1 agonist: 1; TRPML1 blocker: -5

Results for CCC(C)c1ccc(NC(=O)N2CCOCC2)cc1 (configuration not stated) ?
TRPV1 PAM: -24; TRPML1 agonist: 0; TRPV1 ag: 93*; TRPML1 blocker: -17

Results for CCOC(=O)c1ccc(Nc2nnc(C)c3ccccc23)cc1 ?
TRPV1 PAM: -10; TRPML1 agonist: 2; TRPV1 ag: 86*; TRPML1 blocker: 6

Results for CCN(CCN(C)Cl)/[N+]([O-])=N/Oc1ccc([N+](=O)[O-])cc1[N+](=O)[O-] ?
TRPML1 agonist: 1; TRPML1 blocker: -21

How did CC(C)(C)c1ccc(C(=O)Nc2cccc(-n3cnnn3)c2)cc1 do in these assays?
TRPV1 PAM: -1; TRPML1 agonist: 0; TRPV1 ag: 80*; TRPML1 blocker: 8

What do the screens show for `Cc1ccc2c(C)c(C(=O)NCC3CCOCC3)oc2c1C`?
TRPML1 agonist: -1; TRPML1 blocker: 11

Results for Cc1cccc(N2CCN(c3ncnc4c3c(-c3ccccc3)cn4-c3ccccc3)CC2C)c1 (configuration not stated) ?
TRPML1 agonist: 51*; TRPML1 blocker: -26

What do the screens show for `Cn1c(NCc2ccccc2O)nc2ccccc21`?
TRPV1 PAM: 6; TRPML1 agonist: 0; TRPV1 ag: -1; TRPML1 blocker: 3

Results for C/C(=N\NC(=S)NC(C)C)c1ccccc1 ?
TRPV1 PAM: -13; TRPV1 ag: 26

What do the screens show for `COc1cc2c(NC3CCN(C(C)C)CC3)nc(N3CCCN(C)CC3)nc2cc1OCCOCCN1CCCC1`?
TRPML1 agonist: 0

Results for CCOC(=O)N1CCN(c2ccc(Cl)cc2)CC1 ?
TRPV1 PAM: -15; TRPML1 agonist: 3; TRPV1 ag: inconclusive; TRPML1 blocker: -21

What do the screens show for `O=C1c2ccccc2CN1CCSC(=S)N1CCSCC1`?
TRPV1 PAM: 9; TRPV1 ag: 90*

What do the screens show for `CCOC(=O)/C(=C/C=C1\Sc2cc(OCC)c(OCC)cc2N1CC)C(C)=O`?
TRPV1 PAM: -7; TRPML1 agonist: 77*; TRPV1 ag: inconclusive; TRPML1 blocker: -23

How did CCN1C(=O)/C(=C/c2ccc(N3CCCC3)cc2)NC1=S do in these assays?
TRPV1 PAM: -5; TRPML1 agonist: 64*; TRPV1 ag: inconclusive; TRPML1 blocker: -16

Results for Cc1ccc(S(=O)(=O)N2C[C@@H]3[C@H]4CC[C@H](C4)[C@@H]3[C@@H](C)[C@@H]2C2CCCCC2=O)cc1 (some centres not stated) ?
TRPML1 agonist: 92*; TRPML1 blocker: -10

How did Cc1cc(Cl)ccc1OC(C)C(=O)Nc1ccccc1N1CCOCC1 (configuration not stated) do in these assays?
TRPV1 PAM: -11; TRPML1 agonist: 1; TRPV1 ag: 11; TRPML1 blocker: 15

Results for CC(C)(C)c1ccc(C(=O)Nc2ccc(S(N)(=O)=O)cc2)cc1 ?
TRPV1 PAM: -2; TRPML1 agonist: 0; TRPV1 ag: 86*; TRPML1 blocker: -3

What do the screens show for `CC(C)(C)OC(=O)N1CCC(c2c(C(=O)N3CCN(C4CCCCC4)CC3)cnn2-c2cccc(Cl)c2)CC1`?
TRPML1 agonist: 92*; TRPML1 blocker: -23

How did Cc1cccc(NC(=O)N2CCC(n3nnc4cc(C)ccc43)CC2)c1 do in these assays?
TRPV1 PAM: -11; TRPML1 agonist: 1; TRPV1 ag: inconclusive; TRPML1 blocker: -3

What do the screens show for `Cc1ccc(S(=O)(=O)N2C[C@H]3C(=O)C[C@@H](c4ccccc4)N(S(=O)(=O)c4ccc(C)cc4)[C@H]3C[C@H]2c2cccc(C)c2)cc1`?
TRPML1 agonist: 93*; TRPML1 blocker: inconclusive

How did CC(C)(C)c1ccc(C(=O)Nc2ccc(C=C(C#N)C#N)cc2)cc1 do in these assays?
TRPV1 PAM: -16; TRPML1 agonist: 0; TRPV1 ag: 89*; TRPML1 blocker: 14

What do the screens show for `O=C(Nc1ccccc1)c1csc(-c2ccccc2)n1`?
TRPV1 PAM: 23; TRPML1 agonist: 3; TRPV1 ag: 85*; TRPML1 blocker: 5

What do the screens show for `O=C1NNC(c2ccccc2)=N/C1=C\c1ccccc1Cl`?
TRPV1 PAM: -14; TRPML1 agonist: 1; TRPV1 ag: 94*; TRPML1 blocker: -6

Results for N#Cc1cc(C(=O)c2ccccc2O)cn(-c2nccs2)c1=O ?
TRPV1 PAM: -17; TRPML1 agonist: 64*; TRPV1 ag: 87*; TRPML1 blocker: -23
